29 compounds from PubChem BioAssay (NCATS) can be followed below.

Results filed as inconclusive are left out. A call without a number means that no potency is given here. Active and inactive are the calls of the source. Unless noted, calls follow the shape of the dose curve; as a rule, active = well fitted curve in the direction sought with a large enough effect; inconclusive = small, poorly fitted or top-dose-only effect, or another doubt; inactive = no such curve, though single readings can be large; an effect the other way counts as inactive or inconclusive.

In one assay the target is Cytochrome P450 2C9 (Homo sapiens) (UniProt P11712). As to the kind of experiment: Cytochrome P450 family 2 subfamily C member 9 (CYP2C9) small molecule antagonists: luciferase biochemical (cell-free) qHTS assay (AID 1645842; active = well fitted curve in the direction sought with a large enough effect in the repeat runs; an effect the other way counts as inactive or inconclusive; also: nearly all actives have a fitted effect of over 55% in size; also: potency is read from the fitted curve at half-maximal effect). To be noted: P450-Glo CYP2C9 enzyme assay, luciferin luminescence; series mostly up to 57.4 µM. A digest of the protocol: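 P450-Glo CYP2C9 system: proluciferin substrate with enzyme in mix containing 0.4% BSA, 10 min at room temperature, then NADPH regeneration solution added and incubated 1 h at 37C. Detection reagent stopped reaction; luminescence read after 20 min as RLU.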
Chain of Cytochrome P450 2C9 (Homo sapiens) (P11712 whole entry, looked up): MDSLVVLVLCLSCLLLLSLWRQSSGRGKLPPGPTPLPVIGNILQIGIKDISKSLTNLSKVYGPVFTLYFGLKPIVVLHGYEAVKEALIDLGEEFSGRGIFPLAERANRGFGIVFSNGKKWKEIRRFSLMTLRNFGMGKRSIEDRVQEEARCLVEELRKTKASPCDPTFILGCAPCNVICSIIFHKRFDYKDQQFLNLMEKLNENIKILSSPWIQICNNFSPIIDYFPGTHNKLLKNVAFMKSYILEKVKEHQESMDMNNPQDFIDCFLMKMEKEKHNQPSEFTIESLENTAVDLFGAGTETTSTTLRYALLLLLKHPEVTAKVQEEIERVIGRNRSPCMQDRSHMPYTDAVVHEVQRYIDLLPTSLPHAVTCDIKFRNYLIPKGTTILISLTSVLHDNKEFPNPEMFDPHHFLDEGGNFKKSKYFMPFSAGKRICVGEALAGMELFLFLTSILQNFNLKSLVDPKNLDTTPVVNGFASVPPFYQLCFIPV
On the technique in general: In qHTS, concentration-response curves come from the screen itself.
In the case of `COCC(C)N(C(=O)CCl)c1c(C)csc1C` (centres undefined), the Potency was 13.5 µM (active). As to `CCCC(C)C1(CC)C(=O)NC(=O)NC1=O` (centres undefined), the Potency entry was “inactive”. With `O=C(NC(=O)c1c(F)cccc1F)Nc1ccc(Cl)c(Oc2ncc(C(F)(F)F)cc2Cl)c1`, the Potency is 1.9 µM (active). Still for that read-out and setting: with `CC(C)(C)c1cc(O)ccc1O` the figure was 12 µM (active); with `CC(Cc1ccccc1)NC=O` (centres undefined), “inactive”; with `C#CC(C)(O)CC` (centres undefined), “inactive”.

The target of a further assay is Papain (Carica papaya) (UniProt P00784). As to the kind of experiment: Primary qHTS assay for inhibitors of the protease papain (AID 1645873).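 Also: papain turnover of Z-FR-AMC read as the AMC fluorescence gain over 10 min.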 The conditions noted are these: papain Z-FR-AMC cleavage, AMC fluorescence; series mostly up to 49.8 µM.
Chain of Papain (Carica papaya) (P00784 whole entry, looked up): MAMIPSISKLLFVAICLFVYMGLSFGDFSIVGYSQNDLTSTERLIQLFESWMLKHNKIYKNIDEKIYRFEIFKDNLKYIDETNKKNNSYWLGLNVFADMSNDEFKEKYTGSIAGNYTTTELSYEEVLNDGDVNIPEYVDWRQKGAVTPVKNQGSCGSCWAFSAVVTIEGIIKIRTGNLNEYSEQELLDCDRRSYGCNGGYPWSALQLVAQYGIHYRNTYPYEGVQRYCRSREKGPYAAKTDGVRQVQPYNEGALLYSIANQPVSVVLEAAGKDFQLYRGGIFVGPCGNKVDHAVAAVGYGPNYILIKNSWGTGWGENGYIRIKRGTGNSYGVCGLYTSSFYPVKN
For `O=[N+]([O-])/C=C/c1ccc2c(c1)OCO2`, the Potency result was “inactive”. Same read-out and setting: with `[Cl-].[Cl][Pt].[NH2-].[NH2-].c1ccncc1` the entry was “inactive”; with `Ic1ccccc1CNC1C2CCN(CC2)C1C(c1ccccc1)c1ccccc1` (centres undefined), “inactive”.

As for `CN(N=O)c1cc(O)ccc1O`, the Potency result is “inactive”.

System in another assay: not listed separately
As to the kind of experiment: Primary qHTS for inhibitors of nuclear receptor binding SET domain protein 2 (NSD2) in an isogenic RCH-ACV NSD2 p.E1099K mutant (9B) (AID 1645876). Also: nearly all actives have a fitted effect of over 70% in size. Also: potency is read from the fitted curve at half-maximal effect. To be noted: RCH-ACV (leukaemia line) NSD2 E1099K (9B) viability, CellTiter-Glo, 72 h; series mostly up to 44.9 µM.
For `CCN1CC2(COC)C3[C@@H](OC)C4C1C3(C1C[C@]3(O)[C@H](OC(=O)c5ccccc5)C1[C@]4(OC(C)=O)[C@@H](O)[C@@H]3OC)[C@H](OC)C[C@H]2O` (some centres undefined), the Potency result was “inactive”.

In the case of `C/C=C(\C)C(=O)OC1CC2C(CC=C3CC(OC4CC(OC)C(OC5CC(OC)C(OC6OC(C)C(OC7OC(CO)C(O)C(O)C7O)C(OC)C6O)C(C)O5)C(C)O4)CCC32C)C2(O)CCC(C(C)=O)C12C` (centres undefined), the activity change, negative = viability loss is -7.24% [at 9.23 µM] (inactive). As for `C=C[C@H]1[C@H](O[C@@H]2O[C@H](CO)[C@@H](O)[C@H](O)[C@H]2O)OC=C2C(=O)OCC[C@H]21`, the Potency entry is “inactive”. Turning to `COC(=O)C12C(=O)C(C)(O)C(=O)C1(C)C(C)=CC1C34CCC(OC3=O)C(C)(CO)C4CCC12C` (centres undefined), the Potency entry was “inactive”. Same read-out and setting: the same measure for `CC1=C2C(=O)C3[C@@H](CC=C4C[C@@H](O)CC[C@@]43C)[C@@H]2CC[C@]12O[C@@H]1C[C@H](C)CN[C@H]1[C@H]2C` (some centres undefined): “inactive”. With `C[C@H]1O[C@@H](O[C@H]2C[C@@H](O)[C@]3(CO)C4C(CC[C@]3(O)C2)[C@@]2(O)CC[C@H](C3=CC(=O)OC3)[C@@]2(C)C[C@H]4O)[C@@H](O)[C@@H](O)[C@H]1O` (some centres undefined), the Potency is 0.153 µM (active). Still for that read-out and setting: the same measure for `COC1CC(O[C@H]2CC[C@]3(C=O)C4CC[C@]5(C)[C@@H](C6=CC(=O)OC6)CC[C@]5(O)[C@@H]4CC[C@]3(O)C2)OC(C)C1O[C@@H]1O[C@H](CO)[C@@H](O)[C@H](O)[C@H]1O` (some centres undefined): 0.0541 µM (active); for `CC12CCC3C(CCC4(O)CC(O)CCC34C=O)C1(O)CCC2C1=CC(=O)OC1` (centres undefined): 0.258 µM (active).

As to `C[C@@]12C[C@@H](c3ccoc3)OC(=O)C1CC[C@]1(C)[C@H]2[C@H]2C=C[C@]1(O)C(=O)O2` (some centres undefined), the Potency entry was “inactive”.

With `COC1CC(O[C@H]2CC[C@@]3(C)C(=CCC4C3C(O)[C@@H](O)[C@]3(C)[C@@H](C(C)=O)CC[C@]43O)C2)OC(C)C1OC1CC(OC)C(OC2OC(C)C(O)C(O)C2O)C(C)O1` (some centres undefined), the activity change, negative = viability loss is -2.91% [at 9.23 µM] (inactive). Take `C[C@]12CC[C@H]3[C@@H](CC[C@@]45O[C@@H]4C(O)=C(C#N)C[C@]35C)[C@@H]1CC[C@@H]2O`: the Potency was 16.6 µM (active).

For the compound `COC1=CC(=O)O[C@@H](/C=C/c2ccccc2)C1`, the Potency entry was “inactive”. As for `COc1ccc2c(c1)/C(=C/c1cnc[nH]1)C(=O)N2`, the Potency was 13 µM (active).

On to `C[C@@H]1C(=O)O[C@H]2[C@H](O)[C@@]34[C@@H]5OC(=O)[C@@]3(O[C@@H]3OC(=O)[C@@H](O)[C@@]34[C@H](C(C)(C)C)[C@H]5O)[C@@]12O`, for which the Potency result is “inactive”. `COc1c(C(C)C)cc2c(c1O)[C@@]1(C(=O)O)CCCC(C)(C)C1CC2` (some centres undefined): the Potency entry is “inactive”. Still for that read-out and setting: with `C1=C2CCCN[C@H]2[C@@H]2C[C@H]1[C@H]1CCCCN1C2` the entry was “inactive”; with `Clc1ccc(N2C[C@H]3CC[C@@H](C2)N3)nn1`, “inactive”.

Turning to `COC1CC(OC2CCC3(C)C(=CCC4C3CCC3(C)C(C(C)OC5OC(COC6OC(CO)C(O)C(O)C6O)C(O)C(O)C5O)CCC43O)C2)OC(C)C1OC1OC(C)C(O)C(OC)C1O` (centres undefined), the outcome was “inactive [at 9.23 µM]”. With `CCC(C)(OC(C)=O)C(=O)O[C@H]1[C@H](OC(C)=O)C[C@@H]2[C@@](C)([C@@H]3C[C@H]4C=CO[C@H]4O3)[C@H](C)C[C@H](OC(C)=O)[C@@]2(COC(C)=O)[C@@]12CO2` (some centres undefined), the Potency result was “inactive”.
